The source of these data is PubChem BioAssay (EPA / NIEHS).

Structures are written as SMILES. Records with an inconclusive call do not appear. Activity calls are given as the source filed them. Rule for the calls, unless noted: active = hit-call score of the fitted dose curve at least 0.9, where 1 is the maximum; inconclusive = response in the unintended direction; inactive = score below 0.9.

Read-out in assay [1]: Cytochrome P450 2B6 (Homo sapiens) (UniProt P20813)
In words: CLD_CYP2B6_48hr: CellzDirect (CLD) Gene Expression Assay for xenobiotic metabolism (CYP2B6) at 48 hours (AID 2283699).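 Note: actives raise transcript level above DMSO so potency reflects induction.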 A digest of the protocol:
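Primary human hepatocytes dosed daily for two days over multiple concentrations, 0.2% DMSO vehicle; CYP2B6 mRNA quantified at 48 h by qNPA chemiluminescence. Induction fitted as gain of signal versus DMSO; cytotoxicity annotated by morphology.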

Read-out in assay [2]: xenobiotic metabolism (CYP1A2), CYP1A2 (gene 1544)
In words: CLD_CYP1A2_48hr: CellzDirect (CLD) Gene Expression Assay for xenobiotic metabolism (CYP1A2) at 48 hours (AID 2283703). A digest of the protocol:
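Primary human hepatocytes from two donor preparations were dosed daily for two days at multiple concentrations in 0.2% DMSO vehicle. CYP1A2 mRNA was measured at 48 hours by chemiluminescent quantitative nuclease protection assay, with gain of signal fitted versus DMSO and cytotoxicity annotated from morphology.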

Read-out in assay [3]: alkyl and aryl transferase (GSTA2), GSTA2 (gene 2939)
In words: CLD_GSTA2_48hr: CellzDirect (CLD) Gene Expression Assay for alkyl and aryl transferase (GSTA2) at 48 hours (AID 2283708).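 Note: active means mRNA induction above DMSO vehicle baseline.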 A digest of the protocol:
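Primary human hepatocytes dosed daily for two days (0.2% DMSO vehicle), harvested at 48 h. GSTA2 mRNA induction measured by quantitative nuclease protection assay with chemiluminescent imaging, fitted for gain of signal relative to DMSO.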

Read-out in assay [4]: alkyl and aryl transferase (GSTA2), GSTA2 (gene 2939)
The experiment in a line: CLD_GSTA2_24hr: CellzDirect (CLD) Gene Expression Assay for alkyl and aryl transferase (GSTA2) at 24 hours (AID 2283693). A digest of the protocol: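 Primary human hepatocytes (two donor preparations) dosed daily for two days with chemicals at multiple concentrations (vehicle 0.2% DMSO); GSTA2 mRNA at 24 h measured by qNPA chemiluminescence, gain-of-signal versus DMSO.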

Read-out in assay [5]: sulfotransferase (SULT2A), SULT2A1 (gene 6822)
The experiment in a line: CLD_SULT2A_24hr: CellzDirect (CLD) Gene Expression Assay for sulfotransferase (SULT2A) at 24 hours (AID 2283694). A digest of the protocol: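 Primary human hepatocytes from two donor preparations were dosed daily with fresh solutions, vehicle 0.2% DMSO. At 24 h, lysates went to quantitative nuclease protection (qNPA) with S1 digestion and chemiluminescent readout. Cytotoxicity was annotated from phase-contrast morphology.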

Read-out in assay [6]: ABC Transporter (ABCB1), ABCB1 (gene 5243)
In words: CLD_ABCB1_48hr: CellzDirect (CLD) Gene Expression Assay for ABC Transporter (ABCB1) at 48 hours (AID 2283695). A digest of the protocol:
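Primary human hepatocytes from two donor preparations dosed daily on two consecutive days with 0.2% DMSO vehicle. Harvest at 48 h. ABCB1 mRNA quantified by qNPA with chemiluminescence and fitted for gain of signal versus DMSO.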

Read-out in assay [7]: glucuronosyltransferase (UGT1A1), UGT1A1 (gene 54658)
In words: CLD_UGT1A1_24hr: CellzDirect (CLD) Gene Expression Assay for glucuronosyltransferase (UGT1A1) at 24 hours (AID 2283696). A digest of the protocol: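 Primary human hepatocytes from two donor preparations were dosed (0.2% DMSO vehicle) and harvested at 24 h; UGT1A1 mRNA induction was quantified by chemiluminescent qNPA, fitted as gain relative to DMSO.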

Read-out in assay [8]: Broad substrate specificity ATP-binding cassette transporter ABCG2 (Homo sapiens) (UniProt Q9UNQ0)
The experiment in a line: CLD_ABCG2_48hr: CellzDirect (CLD) Gene Expression Assay for ABC Transporter (ABCG2) at 48 hours (AID 2283704). A digest of the protocol: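 Primary human hepatocytes from two donors, dosed daily for 2 days, 0.2% DMSO vehicle, several concentrations. ABCG2 mRNA at 48 h by qNPA chemiluminescence, gain fitted versus DMSO; cytotoxicity flagged by morphology.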

Read-out in assay [9]: glucuronosyltransferase (UGT1A1), UGT1A1 (gene 54658)
In words: CLD_UGT1A1_48hr: CellzDirect (CLD) Gene Expression Assay for glucuronosyltransferase (UGT1A1) at 48 hours (AID 2283709).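 Note: actives increase expression relative to DMSO so potency refers to induction.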 A digest of the protocol:
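Human primary hepatocytes dosed daily for two days (0.2% DMSO vehicle), harvested at 48 h. UGT1A1 mRNA induction measured by quantitative nuclease protection assay with chemiluminescence; gain of signal versus DMSO; cytotoxicity flagged from morphology.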

Assay [10] is described as follows: CEETOX_H295R_MTT_cell_viability: Viability Assessment in the CeeTox HT-H295R MTT Assay (AID 2283718; active = hit-call score of the fitted dose curve at least 0.9, where 1 is the maximum; inactive = score below 0.9). A digest of the protocol: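 Human H295R adrenal cells, prestimulated 48 h with 10 uM forskolin, were exposed 48 h to chemicals in 0.1% DMSO. Viability was measured in the same wells by MTT (0.5 mg/ml, 4 h, 37 C), absorbance 570/650 nm, as percent of controls.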

A short description of assay [11]: Tanguay_ZF_120hpf_ActivityScore_legacy: (Legacy) Oregon State University Tanguay Lab 120 Hour Post-fertilization zebrafish Assay Score for Activity (AID 2283742). A digest of the protocol: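 Dechorionated Tropical 5D embryos, one per well from 6 hpf, statically exposed to 120 hpf at 28 °C in 0.64% DMSO. Mortality and malformations scored binary by brightfield microscopy; activity score combines 18 endpoints, fitted positively versus DMSO.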

Assay [12] concerns Thyroperoxidase (TPO), gene 445522. In words: CCTE_Simmons_GUA_TPO: CCTE's Guaiacol Assay for Thyroperoxidase (TPO) Inhibition, Simmons Lab (AID 2283750). A digest of the protocol:
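Porcine thyroid microsomes (25 ug) in 200mM potassium phosphate, preincubated 30 s at 37C with compound (8 concentrations, 5 nM–87.5 uM) and 35mM guaiacol; 1mM H2O2 starts reaction. Absorbance change at 450nm over first 80 s; loss of signal versus DMSO, three replicates.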

Read-out in assay [13]: Cytochrome P450 3A4 (Homo sapiens) (UniProt P08684)
In words: CLD_CYP3A4_24hr: CellzDirect (CLD) Gene Expression Assay for xenobiotic metabolism (CYP3A4) at 24 hours (AID 2283689). A digest of the protocol: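 Primary human hepatocytes from two donors dosed daily with fresh compound for two days, 0.2% DMSO vehicle. CYP3A4 mRNA at 24 hr by qNPA chemiluminescence; gain-of-signal fit versus DMSO, cytotoxicity flagged by morphology.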

Read-out in assay [14]: Cytochrome P450 2C9 (Homo sapiens) (UniProt P11712)
The experiment in a line: CLD_CYP2C9_48hr: CellzDirect (CLD) Gene Expression Assay for xenobiotic metabolism (CYP2C9) at 48 hours (AID 2283701; active = hit-call score of the fitted dose curve at least 0.9, where 1 is the maximum; inactive = score below 0.9). A digest of the protocol:
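Primary human hepatocytes (two donor preparations) dosed daily for two days with test chemicals, 0.2% DMSO vehicle; harvested at 48 h. mRNA induction quantified by qNPA chemiluminescence, fitted for gain of signal against DMSO baseline; cytotoxicity annotated from phase-contrast morphology.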

Read-out in assay [15]: sulfotransferase (SULT2A), SULT2A1 (gene 6822)
In words: CLD_SULT2A_48hr: CellzDirect (CLD) Gene Expression Assay for sulfotransferase (SULT2A) at 48 hours (AID 2283710).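 Note: hits raise SULT2A1 transcript above the 0.2% DMSO vehicle baseline.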 A digest of the protocol: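 Primary human hepatocytes (two donor preparations) dosed daily for two days with chemicals at multiple concentrations, vehicle 0.2% DMSO; SULT2A1 mRNA induction at 48 h by quantitative nuclease protection assay, chemiluminescent read-out, fitted for gain of signal versus DMSO.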

Assay [16] in a line: STM_H9_OrnithineISnorm_perc: Stemina devTOX quickPredict H9 human embryonic stem cell (hESC)-based Assay for Ornithine (ORN) Metabolite Biomarker, Normalized (AID 2283712; active = hit-call score of the fitted dose curve at least 0.9, where 1 is the maximum; inactive = score below 0.9;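 note: ornithine released into spent medium during last day measured by mass spectrometry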). A digest of the protocol:
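Undifferentiated H9 hESCs exposed 72 h with daily media and compound renewal; final 24-h conditioned medium analysed by UPLC-HRMS. Ornithine peak area normalised to spiked C13 standard and to median 0.1% DMSO control; viability by CellTiter-Fluor.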

Assay [17] can be described thus: STM_H9_CystineISnorm_perc: Stemina devTOX quickPredict H9 human embryonic stem cell (hESC)-based Assay for Cystine (CYSS) Metabolite Biomarker, Normalized (AID 2283713; active = hit-call score of the fitted dose curve at least 0.9, where 1 is the maximum; inactive = score below 0.9). A digest of the protocol: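 Undifferentiated H9 hESCs exposed 72 h, compound and media replaced every 24 h; final 24-h media analysed by UPLC-HRMS. Cystine normalized to C13 spike-in standard and median 0.1% DMSO control.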

Read-out in assay [18]: xenobiotic metabolism (CYP1A1), CYP1A1 (gene 1543)
The experiment in a line: CLD_CYP1A1_48hr: CellzDirect (CLD) Gene Expression Assay for xenobiotic metabolism (CYP1A1) at 48 hours (AID 2283705). A digest of the protocol:
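Primary human hepatocytes from two donors dosed daily for two days at multiple concentrations, 0.2% DMSO vehicle; CYP1A1 mRNA induction at 48 h by qNPA chemiluminescence. Cytotoxicity noted by phase-contrast morphology.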

Read-out in assay [19]: organic anion transporter (SLCO1B1), SLCO1B1 (gene 10599)
In words: CLD_SLCO1B1_48hr: CellzDirect (CLD) Gene Expression Assay for organic anion transporter (SLCO1B1) at 48 hours (AID 2283707). A digest of the protocol: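 Primary human hepatocytes from two donor preparations dosed daily for two days with multiple concentrations, 0.2% DMSO vehicle. SLCO1B1 mRNA at 48 h by quantitative nuclease protection assay, chemiluminescence; gain-of-signal fitted versus DMSO.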

Chain of Broad substrate specificity ATP-binding cassette transporter ABCG2 (Homo sapiens) (Q9UNQ0 whole entry, looked up): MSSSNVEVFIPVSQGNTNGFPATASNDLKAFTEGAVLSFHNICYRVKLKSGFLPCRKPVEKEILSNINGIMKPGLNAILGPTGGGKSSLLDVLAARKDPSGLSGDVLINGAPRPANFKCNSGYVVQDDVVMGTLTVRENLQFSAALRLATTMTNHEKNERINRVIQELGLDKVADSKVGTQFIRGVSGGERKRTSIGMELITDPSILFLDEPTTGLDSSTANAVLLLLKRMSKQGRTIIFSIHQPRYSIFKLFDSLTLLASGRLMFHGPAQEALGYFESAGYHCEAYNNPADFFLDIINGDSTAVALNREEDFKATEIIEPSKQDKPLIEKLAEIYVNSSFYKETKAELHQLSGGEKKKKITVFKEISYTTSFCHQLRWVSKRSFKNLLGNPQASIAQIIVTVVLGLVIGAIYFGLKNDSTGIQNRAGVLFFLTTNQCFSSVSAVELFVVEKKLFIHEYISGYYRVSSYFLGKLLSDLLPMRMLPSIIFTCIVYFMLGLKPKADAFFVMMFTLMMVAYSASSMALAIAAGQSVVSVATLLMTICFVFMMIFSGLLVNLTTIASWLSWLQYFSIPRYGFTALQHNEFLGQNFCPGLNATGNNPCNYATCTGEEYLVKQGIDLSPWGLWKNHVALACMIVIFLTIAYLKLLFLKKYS
Chain of Cytochrome P450 3A4 (Homo sapiens) (P08684 whole entry, looked up): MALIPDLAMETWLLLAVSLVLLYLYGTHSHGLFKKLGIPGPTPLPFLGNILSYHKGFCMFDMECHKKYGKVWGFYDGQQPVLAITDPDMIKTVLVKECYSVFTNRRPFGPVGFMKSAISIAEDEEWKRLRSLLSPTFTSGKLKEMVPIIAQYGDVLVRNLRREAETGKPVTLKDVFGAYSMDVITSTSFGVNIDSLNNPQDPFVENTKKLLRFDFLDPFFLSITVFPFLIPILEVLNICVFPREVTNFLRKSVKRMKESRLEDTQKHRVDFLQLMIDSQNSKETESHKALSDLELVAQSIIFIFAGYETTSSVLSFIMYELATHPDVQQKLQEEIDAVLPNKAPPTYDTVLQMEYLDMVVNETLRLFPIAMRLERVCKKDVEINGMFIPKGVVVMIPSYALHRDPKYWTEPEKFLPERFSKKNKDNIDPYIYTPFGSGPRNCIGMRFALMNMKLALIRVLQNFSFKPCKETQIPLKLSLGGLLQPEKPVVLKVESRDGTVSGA

For `CCN(CC)C(=O)SCc1ccc(Cl)cc1`, the AC50 in [1] is 20 µM (active).

Take `Clc1ccccc1-c1nnc(-c2ccccc2Cl)nn1`: in [2], the AC50 was 20 µM (active). Further, the outcome in [3] was inactive.

Take `C[C@H]1[C@H](c2ccc(Cl)cc2)SC(=O)N1C(=O)NC1CCCCC1`: the AC50 in assay [2] was 5.38 µM (active).

Take `CNC(=O)CSP(=S)(OC)OC`: the call in assay [4], in [5], in assay [6], in assay [7], in assay [8] and in [9] was inactive. In addition, the molecule was classed as inactive in [10], in assay [11] and in assay [12].

As for `Cc1[nH]c(=O)n(C(C)(C)C)c(=O)c1Cl`, the result in assay [13], in assay [6], in assay [7], in [14], in assay [9] and in [15] was inactive. For the same molecule, the result in assay [16], in assay [17] and in [11] was inactive.

`COP(=O)(OC)OC=C(Cl)Cl`: the molecule was called inactive in assay [4], in assay [5], in [6], in assay [7], in assay [14] and in assay [8]. Also, the call in assay [18], in assay [19], in assay [9], in assay [15] and in [11] was inactive.

For `O=C1c2ccccc2C(=O)N1SC(Cl)(Cl)Cl`, the molecule was called inactive in assay [4], in assay [6], in assay [7], in assay [8], in [19] and in assay [9]. Moreover, the result in assay [10] and in assay [11] was inactive.

Consider `CNC(=O)/C=C(\C)OP(=O)(OC)OC`, for which the molecule was classed as inactive in [13], in assay [5], in assay [6], in assay [7], in assay [2] and in assay [8]. Moreover, the result in assay [18], in assay [19], in assay [9], in assay [15], in assay [10] and in assay [11] was inactive.

Regarding `COc1nn(CSP(=S)(OC)OC)c(=O)s1`, the molecule was classed as inactive in [5], in assay [7], in assay [9], in assay [15], in [10] and in assay [11]. Further, the results for the AC50 in [2] and in assay [18] were 3.97 µM (active) and 11.2 µM (active), respectively.

The AC50 is the concentration giving half of the maximal activity seen.
